{
  "source": "PubChem BioAssay AID1159580",
  "about": "(chemical genetic matrix, 2015)",
  "assay": "chemical genetic growth profiling, strain panel (AID 1159580);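 also: tested at 20 µM; growth read once vehicle control cultures reached saturation at 30 °C; 1 = growth at the plate median or of vehicle wells; lower values mean less growth of the strain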",
  "settings": "growth OD",
  "note": "Out of some 5,500 compounds screened, about 2,000 (36%) were called active. Another 18% or so got no clear call; they are omitted. The list shows a part of the results. Values without a mark were called inactive. Rule as the data show it: active = normalized growth mostly below about 0.91 (no sharp cut-off); inconclusive = no clear call, values can overlap the other calls; inactive = mostly above about 0.92.",
  "data": [
    {"smiles": "Cc1cccc(N(C)C(=S)Oc2ccc3ccccc3c2)c1", "values": [
      {"measurement": "normalized growth", "setting": "S. cerevisiae deletion strains, locus YJR075W, strain HOC1, hits give low values", "result": 0.971},
      {"measurement": "normalized growth", "setting": "S. cerevisiae deletion strains, locus YKL009W, strain mrt4, hits give low values", "result": 0.99},
      {"measurement": "normalized growth", "setting": "S. cerevisiae deletion strains, locus YKL068W, hits give low values", "result": 0.981},
      {"measurement": "normalized growth", "setting": "S. cerevisiae deletion strains, locus YKL085W, strain MDH1 (second series), hits give low values", "result": 0.979},
      {"measurement": "normalized growth", "setting": "S. cerevisiae deletion strains, locus YKL085W, strain MDH1, hits give low values", "result": 0.979},
      {"measurement": "normalized growth", "setting": "S. cerevisiae deletion strains, locus YKL160W, strain elf1, hits give low values", "result": 0.947},
      {"measurement": "normalized growth", "setting": "S. cerevisiae deletion strains, locus YKL190W, strain CNB1, hits give low values", "result": 0.983},
      {"measurement": "normalized growth", "setting": "S. cerevisiae deletion strains, locus YKR001C, strain vps1, hits give low values", "result": 1.01},
      {"measurement": "normalized growth", "setting": "S. cerevisiae deletion strains, locus YKR026C, strain gcn3, hits give low values", "result": 1},
      {"measurement": "normalized growth", "setting": "S. cerevisiae deletion strains, locus YKR091W, strain srl3, hits give low values", "result": 0.993},
      {"measurement": "normalized growth", "setting": "S. cerevisiae deletion strains, locus YLL001W, strain dnm1, hits give low values", "result": 0.994},
      {"measurement": "normalized growth", "setting": "S. cerevisiae deletion strains, locus YLL026W, hits give low values", "result": 0.985},
      {"measurement": "normalized growth", "setting": "S. cerevisiae deletion strains, locus YLL041C, strain sdh2, hits give low values", "result": 0.987},
      {"measurement": "normalized growth", "setting": "S. cerevisiae deletion strains, locus YLR027C, strain aat2, hits give low values", "result": 0.99},
      {"measurement": "normalized growth", "setting": "S. cerevisiae deletion strains, locus YLR039C, strain RIC1, hits give low values", "result": "1.46 [resistant] (active)"},
      {"measurement": "normalized growth", "setting": "S. cerevisiae deletion strains, locus YLR058C, strain SHM2, hits give low values", "result": 0.972},
      {"measurement": "normalized growth", "setting": "S. cerevisiae deletion strains, locus YLR102C, strain apc9, hits give low values", "result": 0.979},
      {"measurement": "normalized growth", "setting": "S. cerevisiae deletion strains, locus YLR113W, strain HOG1, hits give low values", "result": 0.91},
      {"measurement": "normalized growth", "setting": "S. cerevisiae deletion strains, locus YLR221C, strain rsa3, hits give low values", "result": 1.02},
      {"measurement": "normalized growth", "setting": "S. cerevisiae deletion strains, locus YLR258W, strain gsy2, hits give low values", "result": 0.974},
      {"measurement": "normalized growth", "setting": "S. cerevisiae deletion strains, locus YLR262C, strain YPT6 (second series), hits give low values", "result": 1.13},
      {"measurement": "normalized growth", "setting": "S. cerevisiae deletion strains, locus YLR262C, strain YPT6, hits give low values", "result": "1.48 [resistant] (active)"},
      {"measurement": "normalized growth", "setting": "S. cerevisiae deletion strains, locus YLR268W, strain sec22, hits give low values", "result": 0.971},
      {"measurement": "normalized growth", "setting": "S. cerevisiae deletion strains, locus YLR320W, strain mms22, hits give low values", "result": 0.98},
      {"measurement": "normalized growth", "setting": "S. cerevisiae deletion strains, locus YLR330W, strain CHS5, hits give low values", "result": 0.984},
      {"measurement": "normalized growth", "setting": "S. cerevisiae deletion strains, locus YLR342W, strain FKS1 (second series), hits give low values", "result": 0.995},
      {"measurement": "normalized growth", "setting": "S. cerevisiae deletion strains, locus YLR342W, strain FKS1, hits give low values", "result": 1.01},
      {"measurement": "normalized growth", "setting": "S. cerevisiae deletion strains, locus YLR357W, strain rsc2, hits give low values", "result": 0.999},
      {"measurement": "normalized growth", "setting": "S. cerevisiae deletion strains, locus YLR370C, strain arc18, hits give low values", "result": 1.01},
      {"measurement": "normalized growth", "setting": "S. cerevisiae deletion strains, locus YLR371W, strain rom2, hits give low values", "result": 0.947},
      {"measurement": "normalized growth", "setting": "S. cerevisiae deletion strains, locus YLR384C, strain iki3, hits give low values", "result": 0.995},
      {"measurement": "normalized growth", "setting": "S. cerevisiae deletion strains, locus YLR418C, strain cdc73, hits give low values", "result": 0.904},
      {"measurement": "normalized growth", "setting": "S. cerevisiae deletion strains, locus YML016C, strain PPZ1, hits give low values", "result": 0.998},
      {"measurement": "normalized growth", "setting": "S. cerevisiae deletion strains, locus YML032C, strain rad52, hits give low values", "result": 0.991},
      {"measurement": "normalized growth", "setting": "S. cerevisiae deletion strains, locus YML120C, strain ndi1, hits give low values", "result": 1},
      {"measurement": "normalized growth", "setting": "S. cerevisiae deletion strains, locus YML124C, strain tub3, hits give low values", "result": 0.969},
      {"measurement": "normalized growth", "setting": "S. cerevisiae deletion strains, locus YMR058W, strain fet3, hits give low values", "result": 0.994},
      {"measurement": "normalized growth", "setting": "S. cerevisiae deletion strains, locus YMR078C, strain ctf18, hits give low values", "result": 0.965},
      {"measurement": "normalized growth", "setting": "S. cerevisiae deletion strains, locus YMR125W, strain sto1, hits give low values", "result": 0.988},
      {"measurement": "normalized growth", "setting": "S. cerevisiae deletion strains, locus YMR129W, hits give low values", "result": 0.991},
      {"measurement": "normalized growth", "setting": "S. cerevisiae deletion strains, locus YMR205C, strain PFK2, hits give low values", "result": 0.952},
      {"measurement": "normalized growth", "setting": "S. cerevisiae deletion strains, locus YMR223W, strain ubp8, hits give low values", "result": 0.955},
      {"measurement": "normalized growth", "setting": "S. cerevisiae deletion strains, locus YMR231W, strain pep5, hits give low values", "result": 1.03},
      {"measurement": "normalized growth", "setting": "S. cerevisiae deletion strains, locus YMR263W, strain SAP30, hits give low values", "result": 0.958},
      {"measurement": "normalized growth", "setting": "S. cerevisiae deletion strains, locus YMR307W, strain GAS1, hits give low values", "result": 0.981},
      {"measurement": "normalized growth", "setting": "S. cerevisiae deletion strains, locus YNL067W, strain RPL9B, hits give low values", "result": 0.989},
      {"measurement": "normalized growth", "setting": "S. cerevisiae deletion strains, locus YNL071W, strain lat1, hits give low values", "result": 1.01},
      {"measurement": "normalized growth", "setting": "S. cerevisiae deletion strains, locus YNL183C, strain NPR1, hits give low values", "result": 0.907},
      {"measurement": "normalized growth", "setting": "S. cerevisiae deletion strains, locus YNL209W, strain ssb2, hits give low values", "result": 0.999},
      {"measurement": "normalized growth", "setting": "S. cerevisiae deletion strains, locus YNL233W, strain BNI4, hits give low values", "result": 0.985},
      {"measurement": "normalized growth", "setting": "S. cerevisiae deletion strains, locus YNL248C, strain rpa49, hits give low values", "result": 0.998},
      {"measurement": "normalized growth", "setting": "S. cerevisiae deletion strains, locus YNL250W, strain rad50, hits give low values", "result": 0.977},
      {"measurement": "normalized growth", "setting": "S. cerevisiae deletion strains, locus YNL271C, strain bni1, hits give low values", "result": 1},
      {"measurement": "normalized growth", "setting": "S. cerevisiae deletion strains, locus YNL298W, strain CLA4, hits give low values", "result": 0.99},
      {"measurement": "normalized growth", "setting": "S. cerevisiae deletion strains, locus YNL307C, strain MCK1, hits give low values", "result": 0.98},
      {"measurement": "normalized growth", "setting": "S. cerevisiae deletion strains, locus YNL322C, strain KRE1 (second series), hits give low values", "result": 1},
      {"measurement": "normalized growth", "setting": "S. cerevisiae deletion strains, locus YNL322C, strain KRE1, hits give low values", "result": 0.982},
      {"measurement": "normalized growth", "setting": "S. cerevisiae deletion strains, locus YNR049C, strain mso1, hits give low values", "result": 0.999},
      {"measurement": "normalized growth", "setting": "S. cerevisiae deletion strains, locus YNR052C, strain pop2, hits give low values", "result": 0.986},
      {"measurement": "normalized growth", "setting": "S. cerevisiae deletion strains, locus YOL006C, strain TOP1, hits give low values", "result": 0.828},
      {"measurement": "normalized growth", "setting": "S. cerevisiae deletion strains, locus YOL012C, strain htz1", "result": 0.985},
      {"measurement": "normalized growth", "setting": "S. cerevisiae deletion strains, locus YOL147C, strain pex11, hits give low values", "result": 0.982},
      {"measurement": "normalized growth", "setting": "S. cerevisiae deletion strains, locus YOR001W, strain rrp6, hits give low values", "result": 1},
      {"measurement": "normalized growth", "setting": "S. cerevisiae deletion strains, locus YOR061W, strain CKA2, hits give low values", "result": 0.966},
      {"measurement": "normalized growth", "setting": "S. cerevisiae deletion strains, locus YOR069W, strain VPS5, hits give low values", "result": 0.988},
      {"measurement": "normalized growth", "setting": "S. cerevisiae deletion strains, locus YOR070C, strain gyp1, hits give low values", "result": 0.992},
      {"measurement": "normalized growth", "setting": "S. cerevisiae deletion strains, locus YOR080W, strain dia2, hits give low values", "result": 0.981},
      {"measurement": "normalized growth", "setting": "S. cerevisiae deletion strains, locus YOR083W, strain WHI5, hits give low values", "result": 0.947},
      {"measurement": "normalized growth", "setting": "S. cerevisiae deletion strains, locus YOR106W, strain vam3, hits give low values", "result": 0.968},
      {"measurement": "normalized growth", "setting": "S. cerevisiae deletion strains, locus YOR136W, strain idh2, hits give low values", "result": 0.978},
      {"measurement": "normalized growth", "setting": "S. cerevisiae deletion strains, locus YOR144C, strain elg1, hits give low values", "result": 0.971},
      {"measurement": "normalized growth", "setting": "S. cerevisiae deletion strains, locus YOR184W, strain ser1, hits give low values", "result": 0.897},
      {"measurement": "normalized growth", "setting": "S. cerevisiae deletion strains, locus YOR231W, strain MKK1, hits give low values", "result": 0.945},
      {"measurement": "normalized growth", "setting": "S. cerevisiae deletion strains, locus YOR265W, strain rbl2, hits give low values", "result": 0.969},
      {"measurement": "normalized growth", "setting": "S. cerevisiae deletion strains, locus YOR270C, strain vph1, hits give low values", "result": 0.942},
      {"measurement": "normalized growth", "setting": "S. cerevisiae deletion strains, locus YOR290C, strain snf2, hits give low values", "result": 0.999},
      {"measurement": "normalized growth", "setting": "S. cerevisiae deletion strains, locus YOR316C, strain cot1, hits give low values", "result": 0.975},
      {"measurement": "normalized growth", "setting": "S. cerevisiae deletion strains, locus YPL051W, strain arl3, hits give low values", "result": 0.988},
      {"measurement": "normalized growth", "setting": "S. cerevisiae deletion strains, locus YPL055C, strain LGE1, hits give low values", "result": 0.922},
      {"measurement": "normalized growth", "setting": "S. cerevisiae deletion strains, locus YPL078C, strain atp4, hits give low values", "result": 0.953},
      {"measurement": "normalized growth", "setting": "S. cerevisiae deletion strains, locus YPL106C, strain sse1, hits give low values", "result": 0.941},
      {"measurement": "normalized growth", "setting": "S. cerevisiae deletion strains, locus YPL240C, strain hsp82, hits give low values", "result": 0.99},
      {"measurement": "normalized growth", "setting": "S. cerevisiae deletion strains, locus YPL256C, strain CLN2, hits give low values", "result": 0.931},
      {"measurement": "normalized growth", "setting": "S. cerevisiae deletion strains, locus YPR119W, strain clb2, hits give low values", "result": 0.963},
      {"measurement": "normalized growth", "setting": "S. cerevisiae deletion strains, locus YPR141C, strain kar3, hits give low values", "result": 0.973},
      {"measurement": "normalized growth", "setting": "S. cerevisiae deletion strains, locus YPR163C, strain tif3, hits give low values", "result": 0.976},
      {"measurement": "normalized growth", "setting": "S. cerevisiae deletion strains, locus YPR167C, strain met16, hits give low values", "result": 0.973},
      {"measurement": "normalized growth", "setting": "S. cerevisiae deletion strains, strain wtn01, hits give low values", "result": 0.994},
      {"measurement": "normalized growth", "setting": "S. cerevisiae strains, strain wild type, hits give low values", "result": 1.01}
    ]}
  ]
}
